In the library only some 8.1% were active in any assay of this set; here they are far more common.
PD-1 reversal: activators reversing PD-1 mediated T-cell inhibition; primary human CD4 T cells, PD-L1 beads, CellTiter-Glo 96 h; activation, % (test concentration not listed); 29,000 tested, under 10 active; call rule not given here
MITF inhib: blocks MITF activity. AID 2240. TRPM1 promoter luciferase, luminescence, 24 h. inhibition, % (test concentration not listed). actives 0.28% (n = 37,000); in the data active means inhibition above about 85%; inconclusive means no clear call, values can overlap the other calls; inactive means below about 68%;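 further: human melanocyte line stably carrying TRPM1 promoter luciferase reporter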
Shh pathway inh: Sonic Hedgehog pathway inhibition. inhibition, % (no concentration beside the values). Shh-LIGHT2 Gli-luciferase reporter, 30 h. actives 2.1% (n = 22,000);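 active means mean inhibition across valid replicates above about 65%, limit read from the data; inconclusive means mean under the limit, yet half or more replicates past it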;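 further: pathway switched on by Shh-conditioned medium diluted 1 in 25 in low serum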
NOMO-1 viab: STK33 inhibitor candidate reducing NOMO-1 cell viability | AID 2330 | NOMO-1 AML viability, CellTiter-Glo luminescence, 72 h | inhibition, % (no concentration beside the values) | actives 7.5% (n = 37,000); in the data active means inhibition above about 80%; inconclusive means no clear call, values can overlap the other calls
Hits are given with their value; - = inactive; ? = inconclusive; . = not tested or not shown.

SMILES | PD-1 reversal | MITF inhib | Shh pathway inh | NOMO-1 viab
O=C1CC(Sc2nnc(-c3ccccc3O)o2)C(=O)N1c1ccccc1 (centres undefined) | - | - | . | 122.3
OC(CNC1CCCC1)Cn1c2ccccc2c2ccccc21 (centres undefined) | - | - | . | 96
COc1ccc(NC(=O)Nc2cccc3c2O[C@@H](CN(C)S(=O)(=O)c2ccc(Cl)cc2)[C@@H](C)CN([C@H](C)CO)C3=O)cc1 | . | - | 91.9 | -
C[C@@H]1CN([C@@H](C)CO)C(=O)c2cccc(NC(=O)c3nc4ccccc4s3)c2O[C@@H]1CN(C)Cc1ccccc1 | - | - | - | 104.3
O=C(O)c1ccccc1Sc1ccccc1S(=O)(=O)NC12CC3CC(CC(C3)C1)C2 | - | - | - | -
CC(C)OC(=O)CCN1C(=O)/C(=C/c2ccccc2)SC1=S | - | - | - | -
Cc1ccc(S(=O)(=O)Nc2cccc3c2O[C@@H](CN(C)Cc2ccc(Oc4ccccc4)cc2)[C@H](C)CN([C@@H](C)CO)C3=O)cc1 | . | - | - | -
Cc1cc(NC(=O)CSc2nc3ccccc3[nH]2)ccc1Cl | . | - | . | -
C[C@H]1CN([C@@H](C)CO)C(=O)Cc2cc(NC(=O)C3CCCCC3)ccc2O[C@H]1CN(C)CC1CCCCC1 | - | - | - | -
C[C@H]1CN([C@@H](C)CO)C(=O)Cc2cc(NS(=O)(=O)c3ccc(F)cc3)ccc2O[C@H]1CN(C)Cc1ccccc1 | - | - | - | -
C=C1C(=O)O[C@@H]2C=C(C)[C@@H]3CC[C@@](C)(O)[C@@H]3C[C@H]12 | - | - | - | -
Cc1noc(C)c1S(=O)(=O)Nc1cccc2c1O[C@@H](CN(C)S(=O)(=O)c1ccc(Cl)cc1)[C@@H](C)CN([C@H](C)CO)C2=O | - | - | 67 | -
Cc1ccc2c(c1)c1nc3ccccc3nc1n2CC(=O)N(c1ccccc1)C(C)C | - | - | . | -
O=c1c2c(nc3cc(-c4ccco4)[nH]n13)CSC2 | - | - | - | -
C[C@@H]1CCCCO[C@H](CN(C)C(=O)Nc2cccc3ccccc23)[C@@H](C)CN([C@H](C)CO)C(=O)c2cc(NS(=O)(=O)c3ccc(F)cc3)ccc2O1 | - | - | - | 94
COC(=O)c1cc(C)sc1NC(=O)COc1ccccc1 | - | - | . | -
C[C@H](CO)N1C[C@H](C)[C@@H](CN(C)Cc2ccc(C(=O)O)cc2)Oc2c(NC(=O)c3nc4ccccc4s3)cccc2C1=O | - | - | - | -
C[C@H](CO)N1C[C@H](C)[C@@H](CN(C)Cc2ccc(Oc3ccccc3)cc2)Oc2ccc(NC(=O)Nc3ccc(C(F)(F)F)cc3)cc2C1=O | . | - | - | 128
C[C@@H]1CN([C@@H](C)CO)C(=O)c2cc(NS(=O)(=O)c3ccc(F)cc3)ccc2O[C@H]1CN(C)Cc1ccc(Oc2ccccc2)cc1 | - | - | . | 98
O=C(O)CCC(=O)c1ccc(-c2ccccc2)cc1 | . | - | - | -
C[C@@H]1CN([C@H](C)CO)C(=O)Cc2cc(NC(=O)Nc3ccc4c(c3)OCO4)ccc2O[C@H]1CN(C)Cc1ccc(-c2ccccc2)cc1 | - | - | - | 98
CCOC(=O)c1c(NC(=O)C(C)Oc2ccc3c(C)cc(=O)oc3c2)sc2c1CCCC2 (centres undefined) | - | - | . | -
CSc1sc(C(=O)Sc2ccccc2)c2c1S(=O)(=O)N(C)c1ccccc1-2 | - | - | - | 121
Cc1ccc(C)c(NC(=O)Cn2cnc3ccccc3c2=O)c1 | . | - | . | -
c1ccc(-n2nnnc2CSc2ncn[nH]2)cc1 | - | - | . | -
SMILES | PD-1 reversal | MITF inhib | Shh pathway inh | NOMO-1 viab
COc1ccc(S(=O)(=O)Nc2ccc3c(c2)C(=O)N([C@H](C)CO)C[C@@H](C)[C@H](CN(C)Cc2ccc(Oc4ccccc4)cc2)O3)cc1 | - | - | - | 105
COc1ccc(CN(C)C[C@H]2Oc3c(NC(=O)Nc4ccc(C(F)(F)F)cc4)cccc3C(=O)N([C@@H](C)CO)C[C@H]2C)cc1 | . | - | - | -
COc1ccccc1CCNC(=O)c1cc(-c2ccncc2)nc2ccc(Br)cc12 | - | - | . | 94
COc1ccc(NC(=O)Nc2cccc3c2O[C@H](CN(C)Cc2ccc(C(=O)Nc4ccccc4N)cc2)[C@@H](C)CN([C@H](C)CO)C3=O)cc1 | - | - | . | 128
Cc1ccc2nc(-c3cccnc3)cc(C(=O)Nc3ccc(S(=O)(=O)NC(C)(C)C)cc3)c2c1 | . | - | . | -
Cc1nn(CC(O)COc2ccc3c(c2)CCC3)c(C)c1Br (centres undefined) | - | - | . | 96
COc1cccc2c1C(=O)c1c(O)c3c(c(O)c1C2=O)C[C@@](O)(C(=O)CO)C[C@@H]3O[C@H]1C[C@H](N)[C@H](O)[C@H](C)O1 | - | - | 90 | 99
C[C@H]1CN([C@@H](C)CO)C(=O)Cc2cc(NS(=O)(=O)c3ccc(F)cc3)ccc2O[C@H]1CN(C)Cc1ccc(Oc2ccccc2)cc1 | - | - | - | 122
C[C@@H]1CCCCO[C@@H](CN(C)Cc2ccc(C(=O)Nc3ccccc3N)cc2)[C@@H](C)CN([C@H](C)CO)C(=O)c2cc(NS(=O)(=O)c3ccccc3)ccc2O1 | - | - | . | 140
Cc1cccc(C)c1NC(=O)CN(c1ccc(Cl)c(C(F)(F)F)c1)S(C)(=O)=O | - | - | . | -
CC12CC3CC(C)(C1)CC(C(=O)NN)(C3)C2 | - | - | - | -
C[C@@H]1CN([C@H](C)CO)C(=O)c2cccc(NC(=O)c3nc4ccccc4s3)c2O[C@H]1CN(C)CC1CCCCC1 | - | - | - | 116.1
C[C@@H]1CN([C@@H](C)CO)C(=O)c2cc(NC(=O)Nc3ccc4c(c3)OCO4)ccc2O[C@@H]1CN(C)C(=O)Nc1ccc(C(F)(F)F)cc1 | - | - | - | 93
C[C@@H]1CN([C@@H](C)CO)C(=O)c2cccc(NC(=O)c3nc4ccccc4s3)c2O[C@@H]1CN(C)Cc1ccc(C(F)(F)F)cc1 | - | - | - | 98.7
C[C@@H]1CN([C@H](C)CO)C(=O)Cc2cc(NC(=O)CCCCCC(=O)Nc3ccccc3N)ccc2O[C@H]1CN(C)Cc1ccc(-c2ccccc2)cc1 | - | - | . | 140
CCc1ccc(OCC(=O)Nc2cccc(-c3nc4cc(Cl)ccc4o3)c2C)cc1 | - | - | . | -
C=C1C(=O)O[C@H]2C3=C(C)CCC[C@]3(C)C(=O)C[C@@H]12 | - | - | 76 | 121
Cc1[nH]n2c(=O)c3c(nc2c1-c1ccccc1)CCC3 | - | - | - | 106
C[C@H](CO)N1C[C@H](C)[C@H](CN(C)Cc2ccc(-c3ccccc3)cc2)Oc2ccc(NC(=O)CCCCCC(=O)Nc3ccccc3N)cc2CC1=O | - | - | . | 139
O=C(CSc1nc(Nc2ccccc2)nc(N2CCOCC2)n1)Nc1ccccc1Cl | - | - | . | -
C[C@@H]1CN([C@@H](C)CO)C(=O)Cc2cc(N(C)C)ccc2O[C@@H]1CN(C)Cc1ccc(C(=O)Nc2ccccc2N)cc1 | - | - | . | 140
